About 2,000 (36%) of roughly 5,500 compounds were called active. About 18% were inconclusive and are not listed. This is one part of the list. Values without a mark were called inactive. Cut-off read from the data, not from the text of the source: active = normalized growth mostly below about 0.91 (no sharp cut-off); inconclusive = no clear call, values can overlap the other calls; inactive = mostly above about 0.92.
Assay: chemical genetic growth profiling, strain panel (AID 1159580);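 note: tested at 20 µM; growth read once vehicle control cultures reached saturation at 30 °C; 1 = growth at the plate median or of vehicle wells; lower values mean less growth of the strain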
Details: S. cerevisiae deletion strains, growth OD

O=C1C=CC(=O)c2c(O)c(Cl)c(Cl)c(O)c21
normalized growth (locus YAL021C, strain ccr4, hits give low values): 0.0743 (active) | normalized growth (locus YAL026C, strain drs2, hits give low values): 0.0712 (active) | normalized growth (locus YAL030W, strain snc1, hits give low values): 0.065 (active) | normalized growth (locus YBL061C, strain skt5, hits give low values): 0.0691 (active) | normalized growth (locus YBR009C, strain hhf1, hits give low values): 0.0757 (active) | normalized growth (locus YBR023C, strain chs3, hits give low values): 0.0713 (active) | normalized growth (locus YBR171W, strain sec66, hits give low values): 0.0854 (active) | normalized growth (locus YBR231C, strain swc5, hits give low values): 0.0695 (active) | normalized growth (locus YBR279W, strain paf1, hits give low values): 0.0653 (active) | normalized growth (locus YCL011C, strain gbp2, hits give low values): 0.0661 (active) | normalized growth (locus YCL016C, strain dcc1, hits give low values): 0.0723 (active) | normalized growth (locus YCL061C, strain MRC1, hits give low values): 0.0708 (active) | normalized growth (locus YCL069W, strain vba3, hits give low values): 0.0675 (active) | normalized growth (locus YCR088W, strain abp1, hits give low values): 0.0687 (active) | normalized growth (locus YDL005C, strain med2, hits give low values): 0.0837 (active) | normalized growth (locus YDL040C, strain nat1, hits give low values): 0.0677 (active) | normalized growth (locus YDR001C, strain nth1, hits give low values): 0.0651 (active) | normalized growth (locus YDR069C, strain doa4, hits give low values): 0.0731 (active) | normalized growth (locus YDR137W, strain rgp1, hits give low values): 0.816 (active) | normalized growth (locus YDR159W, strain sac3, hits give low values): 0.817 (active) | normalized growth (locus YDR195W, strain ref2): 0.72 (active) | normalized growth (locus YDR297W, strain sur2, hits give low values): 0.0653 (active) | normalized growth (locus YDR334W, strain swr1, hits give low values): 0.0709 (active) | normalized growth (locus YDR335W, strain msn5, hits give low values): 0.0705 (active) | normalized growth (locus YDR392W, strain spt3, hits give low values): 0.11 (active) | normalized growth (locus YEL003W, strain gim4, hits give low values): 0.0616 (active) | normalized growth (locus YEL037C, strain rad23, hits give low values): 0.0635 (active) | normalized growth (locus YEL061C, strain CIN8 (second series), hits give low values): 0.0685 (active) | normalized growth (locus YER015W, strain faa2, hits give low values): 0.0696 (active) | normalized growth (locus YER016W, strain bim1, hits give low values): 0.0673 (active) | normalized growth (locus YER111C, strain swi4, hits give low values): 0.984 | normalized growth (locus YER155C, strain BEM2 (second series), hits give low values): 0.101 (active) | normalized growth (locus YFR010W, strain ubp6, hits give low values): 0.0771 (active) | normalized growth (locus YGL167C, strain pmr1, hits give low values): 0.0844 (active) | normalized growth (locus YGL173C, strain kem1, hits give low values): 0.0767 (active) | normalized growth (locus YGL227W, strain vid30, hits give low values): 0.0694 (active) | normalized growth (locus YGL240W, strain doc1, hits give low values): 0.087 (active) | normalized growth (locus YGL253W, strain hxk2, hits give low values): 0.0606 (active) | normalized growth (locus YHR013C, strain ard1, hits give low values): 0.118 (active) | normalized growth (locus YHR027C, strain rpn1, hits give low values): 0.0722 (active) | normalized growth (locus YHR030C, strain SLT2, hits give low values): 0.114 (active) | normalized growth (locus YHR079C, strain IRE1, hits give low values): 0.132 (active) | normalized growth (locus YHR142W, strain chs7, hits give low values): 0.0821 (active) | normalized growth (locus YJL092W, strain hpr5, hits give low values): 0.066 (active) | normalized growth (locus YJL095W, strain BCK1 (second series), hits give low values): 0.0647 (active) | normalized growth (locus YJL095W, strain BCK1, hits give low values): 0.118 (active) | normalized growth (locus YJL115W, strain asf1, hits give low values): 0.0821 (active) | normalized growth (locus YJL129C, strain trk1, hits give low values): 0.965 | normalized growth (locus YJL154C, strain vps35, hits give low values): 0.0659 (active) | normalized growth (locus YJL164C, strain tpk1, hits give low values): 0.076 (active) | normalized growth (locus YJL166W, strain qcr8, hits give low values): 0.0693 (active) | normalized growth (locus YJL187C, strain SWE1, hits give low values): 0.0656 (active) | normalized growth (locus YJR066W, strain TOR1, hits give low values): -0.00728 (active) | normalized growth (locus YKL160W, strain elf1, hits give low values): 0.0955 (active) | normalized growth (locus YKR026C, strain gcn3, hits give low values): 0.0721 (active) | normalized growth (locus YKR091W, strain srl3, hits give low values): 0.0686 (active) | normalized growth (locus YLL001W, strain dnm1, hits give low values): 0.0682 (active) | normalized growth (locus YLL026W, hits give low values): 0.065 (active) | normalized growth (locus YLL041C, strain sdh2, hits give low values): 0.0651 (active) | normalized growth (locus YLR027C, strain aat2, hits give low values): 0.0649 (active) | normalized growth (locus YLR113W, strain HOG1, hits give low values): 0.129 (active) | normalized growth (locus YLR221C, strain rsa3, hits give low values): 0.0719 (active) | normalized growth (locus YLR258W, strain gsy2, hits give low values): 0.0692 (active) | normalized growth (locus YLR262C, strain YPT6 (second series), hits give low values): 0.0889 (active) | normalized growth (locus YLR320W, strain mms22, hits give low values): 0.0961 (active) | normalized growth (locus YLR342W, strain FKS1, hits give low values): 0.0745 (active) | normalized growth (locus YLR357W, strain rsc2, hits give low values): 0.136 (active) | normalized growth (locus YLR370C, strain arc18, hits give low values): 0.0692 (active) | normalized growth (locus YLR384C, strain iki3, hits give low values): 0.0665 (active) | normalized growth (locus YML120C, strain ndi1, hits give low values): 0.928 | normalized growth (locus YMR058W, strain fet3, hits give low values): 0.0663 (active) | normalized growth (locus YMR125W, strain sto1, hits give low values): 0.0829 (active) | normalized growth (locus YMR129W, hits give low values): 0.0652 (active) | normalized growth (locus YMR205C, strain PFK2, hits give low values): 0.0948 (active) | normalized growth (locus YMR231W, strain pep5, hits give low values): 0.0753 (active) | normalized growth (locus YNL071W, strain lat1, hits give low values): 0.0684 (active) | normalized growth (locus YNL183C, strain NPR1, hits give low values): 0.021 (active) | normalized growth (locus YNL209W, strain ssb2, hits give low values): 0.0691 (active) | normalized growth (locus YNL248C, strain rpa49, hits give low values): 0.0871 (active) | normalized growth (locus YNL322C, strain KRE1 (second series), hits give low values): 0.0721 (active) | normalized growth (locus YNR049C, strain mso1, hits give low values): 0.0642 (active) | normalized growth (locus YOR001W, strain rrp6, hits give low values): 0.0755 (active) | normalized growth (locus YOR070C, strain gyp1, hits give low values): 0.0663 (active) | normalized growth (locus YOR080W, strain dia2, hits give low values): 0.104 (active) | normalized growth (locus YOR083W, strain WHI5, hits give low values): 0.0727 (active) | normalized growth (locus YOR106W, strain vam3, hits give low values): 0.0721 (active) | normalized growth (locus YOR231W, strain MKK1, hits give low values): 0.129 (active) | normalized growth (locus YOR265W, strain rbl2, hits give low values): 0.0661 (active) | normalized growth (locus YOR270C, strain vph1, hits give low values): 0.108 (active) | normalized growth (locus YOR290C, strain snf2, hits give low values): 0.963 | normalized growth (locus YPL051W, strain arl3, hits give low values): 0.0733 (active) | normalized growth (locus YPL078C, strain atp4, hits give low values): 0.852 (active) | normalized growth (locus YPL106C, strain sse1, hits give low values): 0.116 (active) | normalized growth (locus YPL240C, strain hsp82, hits give low values): 0.0634 (active) | normalized growth (locus YPL256C, strain CLN2, hits give low values): 0.147 (active)
